The values that follow come from PubChem BioAssay (NCI).

Compounds without any hit were thinned out: in the full panel of roughly 83,000, 20% have a hit.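 How to read the values: 0–100, growth inhibition (40 = 60% inhibited); 0, no net growth; -100 to 0, cell death (-40 = 40% of starting cells died; -100 = all dead).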 Calls of active or inactive are those of the source. Rule for the calls: active = growth percent below 10; inactive = the rest.

The experiment relates to HOP-92 NSCLC. Briefly: NCI-60 one-dose screen, 48 h (100 = growth as untreated, 0 = no growth, -100 = all killed). As to conditions: 10 µM unless noted.
For `COc1ccc(/C(C)=N/NS(=O)(=O)c2ccc(C)cc2)cc1OC`, the growth was 69% (inactive).
For the molecule `C[C@@H]1C(=O)N(C[C@@H](Cc2ccccc2)NC(=O)OCc2ccccc2)[C@]1(Cc1ccccc1)C(=O)OCc1ccccc1`, the growth is 30.1% (inactive).
With `NC(=Nc1ccc(N)cc1)C(N)=Nc1ccc(N)cc1`, the growth is 112% (inactive).
As for `N#Cc1c(NC(=O)c2ccccc2I)sc2c1CCCC2`, the figure is 71.6% (inactive).
As for `Cc1ccc(Nc2ccc(Nc3ccc(C)cc3S(=O)(=O)O)c3c2C(=O)c2ccccc2C3=O)c(S(=O)(=O)O)c1`, the figure is 99% (inactive).
In the case of `C=C1C(=O)O[C@H]2[C@H]1CC/C(Cn1cc(CNCCc3c[nH]c4ccc(Cl)cc34)nn1)=C\CC[C@@]1(C)O[C@@H]21`, the growth is -7.88% (active).
For `Cn1cc(Nc2nccc(-c3ccc(N4CCCC4)c(C#N)c3)n2)cn1`, the growth was 67% (inactive).
Under `CSc1ncc(C)c(Nc2ccc(Cl)cc2)n1` stands 73.6% (inactive).
In the case of `COc1cc(/C=C2\C=C(c3ccccc3)N(CCc3ccccc3)C2=O)cc(OC)c1OC`, the growth is 41.3% (inactive).
Turning to `O=c1cc(-c2ccc(OCc3ccccc3)cc2)oc2c(I)c(OCc3ccccc3)cc(OCc3ccccc3)c12`, the growth was 108% (inactive).
As to `CC(=O)Nc1nccs1`, the growth is 89.1% (inactive).
For `N[C@H]1CCC[C@@H]1NCCCCN1C(=O)c2cccc3cccc(c23)C1=O`, the growth is 51.4% (inactive).
With `N=C(N)c1ccc(-c2ccc(-c3ccc(Cl)cc3Cl)o2)nc1`, the growth is 77.4% (inactive).
For `O=C1N/C(=N/O)S/C1=C/c1cn(-c2ccccc2)nc1-c1ccccc1`, the growth is 107% (inactive).
With `C[C@@H]1CC[C@@H]2[C@@H]1[C@H](OC(=O)c1ccc3ccccc3c1)[C@]1(C3CCCCC3)C[C@@H](OC(=O)CO)[C@@]2(C)O1`, the growth was 34.9% (inactive).
Regarding `CN(C)c1ccc(C#Cc2c(F)cccc2Cl)cc1`, the growth is 79.5% (inactive).
As for `CCCN1CCN(c2ccc3nc(-c4ccc5nc(-c6cc(OC)c(OC)c(OC)c6)[nH]c5c4)[nH]c3c2)CC1`, the figure is 70.5% (inactive); as for `O=C(NCCOCCOCCOCCNC(=O)c1cc2c(o1)C(=O)c1ccccc1C2=O)NC12CC3CC(CC(C3)C1)C2`, 43.5% (inactive); as for `COc1cc2c(cc1OC)-c1ccc3cc4c(cc3c1N(CCN(C)C)C2)OCO4`, -5.08% (active).
As for `O=C(NC(=S)Nc1ccc(-c2nc3ccccc3[nH]2)cc1)c1ccc2ccccc2c1`, the figure is -1.16% (active); as for `CC[C@@H](C[C@H](CCO)c1ccccc1)c1cc2ccccc2o1`, 96.8% (inactive).
For `NC(N)=N/N=C/c1ccc(Br)cc1`, the growth is 49.3% (inactive).
On to `CN(C)CCOC(=O)Nc1ccc(Cl)cc1`, for which the growth was 85.5% (inactive).
Under `O=C(/C=C/C12c3ccccc3C(c3ccccc31)C1C(=O)N(c3ccc(Cl)cc3)C(=O)C12)c1ccccn1` (centres undefined) stands -53.7% (active).
`OC(c1cccc(OCc2ccccc2)c1)c1nnc(-c2ccccc2)o1` (centres undefined): the growth is 80.9% (inactive).
For the molecule `O=C1N(c2ccccc2)C(=S)N[C@]12[C@H](c1ccccc1)C1CCCN1[C@]21C(=O)NC2C=CC(Cl)=C[C@H]21` (some centres undefined), the growth was 56.7% (inactive).
`COC(=O)/C(=C\c1ccc(OC)cc1)C(=O)N1c2ccccc2Sc2ccccc21`: the growth is 38.7% (inactive).
Turning to `Cc1ccc(S(=O)(=O)Nc2sccc2-c2nc(-c3ccccc3)no2)cc1`, the growth is 88.8% (inactive).
Under `CCNCCNc1cc(-c2ccc(C(F)(F)F)cc2)c(C#N)c2nc3cc(Cl)c(Cl)cc3n12` stands -83.5% (active); under `COc1ccc(/C=C(\C#N)n2nnc3ccccc32)cc1`, 24.7% (inactive); under `CC(C)n1nc(C#Cc2cccc3cc(-c4cccc(C(F)(F)F)c4)ncc23)c2c(N)ncnc21`, 78% (inactive).
Regarding `COC(=O)CNC(=O)C(=O)c1c(O)c(O)c(C(C)C)c2cc(C)c(-c3c(C)cc4c(C(C)C)c(O)c(O)c(C(=O)C(=O)NCC(=O)OC)c4c3O)c(O)c12`, the growth was -7.96% (active).
In the case of `NC(=O)c1c(NC(=O)c2ccc(C(F)(F)F)cc2Cl)sc2c1CCC(=O)C2`, the growth is -61.7% (active).
Consider `C[C@@H](C[C@H](CCOCc1cccnc1)c1ccccc1)c1cc2ccccc2o1`, for which the growth was 84.9% (inactive).
`CCn1c(Sc2nnc(Nc3ccccc3)s2)nc2c1c(=O)n(C)c(=O)n2C`: the growth is 61.5% (inactive).
On to `Cc1cc(Cl)nc(N(CCCNc2ccnc3cc(Cl)ccc23)Cc2ccccn2)n1`, for which the growth was 30.6% (inactive).
For `OC(CBr)c1ccnc2ccccc12` (centres undefined), the growth is 89.3% (inactive).
With `COc1cc(C2C=C(c3cccc(NC(C)=O)c3)Nc3ncnn32)cc(OC)c1OC` (centres undefined), the growth is 68.9% (inactive).
As for `CCCCOC(=O)c1ccc(NC(=O)C(C)N2CCOCC2)cc1` (centres undefined), the figure is 76.7% (inactive).
